# High-throughput results (PubChem)
# Hits are enriched below; roughly 4.5% of the tested compounds scored in any of these assays.
# dFosB act – enhances mouse delta FosB homodimer DNA binding. purified delta FosB, TAMRA-CDK5 oligo fluorescence polarization; percent of positive-control signal above neutral wells. activation, % at 25 µM. P13346. 340,000 compounds, 0.99% hits. AID 493131;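 active = mean activation above about 17%, with every replicate also reaching it, limit read from the data, passing the limit was not always enough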
# ZTA DNA inh – counter-screen for EBNA-1 inhibitors: inhibitors of Epstein-Barr virus ZTA. AID 2234. inhibition, % at 11 µM. ZTA-DNA binding, fluorescence polarization. P03206. 320,000 compounds, 0.15% hits; in the data active = inhibition above about 33%
# Target sequence (P03206 whole entry, looked up): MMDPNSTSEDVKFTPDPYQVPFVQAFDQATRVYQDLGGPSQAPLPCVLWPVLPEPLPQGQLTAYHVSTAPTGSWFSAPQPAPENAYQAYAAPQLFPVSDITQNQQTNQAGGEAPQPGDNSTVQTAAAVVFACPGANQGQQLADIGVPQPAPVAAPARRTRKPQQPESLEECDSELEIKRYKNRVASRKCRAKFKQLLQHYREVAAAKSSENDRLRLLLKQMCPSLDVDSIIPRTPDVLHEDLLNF
# EBNA-1 inh – blocks EBNA-1 binding to DNA | 300,000 compounds, 0.34% hits | inhibition, % at 14.8 µM | AID 1950 | EBNA-1 DNA binding, fluorescence polarization; in the data active = inhibition above about 28%
# GRIN3A LBD mod – NR3A (human) ligand-binding domain modulation; 340,000 compounds, 2.5% hits; Tm shift relative to glycine control, % at 25 µM; NR3A LBD differential scanning fluorimetry, Tm shift; 0% = protein alone, 100% = glycine-bound protein;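 active = melting temperature shift of at least 10% of the positive control shift, at one fixed dose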
# TPT1 inh – C. albicans TPT1 enzyme inhibition. recombinant caTPT1, FP RNA substrate dephosphorylation. 300,000 compounds, 0.81% hits. inhibition, % at 5 µM;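 active = inhibition above the mean of all tested compounds plus 3 SD, set per screening campaign, cut at about 24% in these data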
# Rpn11 inh – Rpn11 (human) deubiquitinase inhibition; O00487; 360,000 compounds, 0.59% hits; inhibition, % at 20 µM; human 26S proteasome, Ub4-pepOG fluorescence polarization; 20S core pre-blocked with epoxomicin;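 active = inhibition at 20 µM, scaled to each plate's controls, above about 33%, limit read from the data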
# Target sequence (O00487 whole entry, looked up): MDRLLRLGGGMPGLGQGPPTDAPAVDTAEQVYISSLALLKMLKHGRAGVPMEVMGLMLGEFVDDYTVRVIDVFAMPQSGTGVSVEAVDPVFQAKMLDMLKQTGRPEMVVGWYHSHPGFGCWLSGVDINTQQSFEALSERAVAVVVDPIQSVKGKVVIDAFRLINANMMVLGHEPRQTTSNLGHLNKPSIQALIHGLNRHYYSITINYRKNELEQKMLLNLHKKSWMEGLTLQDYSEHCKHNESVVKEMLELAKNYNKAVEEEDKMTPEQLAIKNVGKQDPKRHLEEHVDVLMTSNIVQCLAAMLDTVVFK
# Zta DNA confirm – confirmation of Epstein-Barr virus ZTA DNA binding inhibitors. shares compounds with ZTA DNA inh. Zta-ZRE DNA binding, fluorescence polarization. inhibition, % at 11.1 µM. 320 compounds, 30% hits. AID 2361;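 active = mean inhibition across triplicate runs above the hit threshold derived for the original primary screen, cut at about 33% in these data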
# EBNA1 counter – counter-screen for ZTA inhibitors: EBNA-1 DNA binding inhibition | shares compounds with ZTA DNA inh | fluorescence polarization | inhibition, % at 14.8 µM | 320 tested, under 10 active; call rule not given here
# Hits are given with their value; i = inactive; ? = inconclusive; nt = not tested or not shown; + = active, no number; ! = repeats disagree.
SMILES,dFosB act,ZTA DNA inh,EBNA-1 inh,GRIN3A LBD mod,TPT1 inh,Rpn11 inh,Zta DNA confirm,EBNA1 counter
CCCn1c2c(c(O)c(C(=O)Nc3nc4ccccc4s3)c1=O)CCCC2,i,i,i,i,i,i,nt,nt
COCCNC(=O)c1cc(-c2ccccc2)nn1CC1CC(c2cccnc2)=NO1 (stereo unspecified),i,+,i,i,i,i,i,i
CCc1ccc(C(C)NC(=O)c2ccncc2)cc1 (stereo unspecified),i,114,i,i,i,i,i,i
Cc1ccc(-c2nnn(CC(=O)N(Cc3ccco3)C(C(=O)NC(C)(C)C)c3ccc(C)o3)n2)o1 (stereo unspecified),i,i,i,i,i,i,nt,nt
Cn1nnnc1Sc1ncnc2scc(-c3cc4ccccc4o3)c12,i,38,nt,i,nt,i,i,i
Cc1cccc(CN2C(=O)/C(=C\c3ccc(C(=O)NCCCN4CCN(C)CC4)cc3)Oc3ccccc32)c1,i,70,i,nt,i,i,50,i
O=C(O)CCn1cc(/C=C/C(=O)c2ccc(Cl)cc2)c(-c2ccc(Br)cc2)n1,i,45,i,i,i,i,i,i
CN(CC(=O)Nc1ccc(Cl)c(Cl)c1)CC(=O)Nc1ccc2c(c1)OCO2,i,+,nt,i,nt,i,i,i
CCOc1ccc(/C=C/C(=O)c2c(O)c3ccccc3oc2=O)cc1,i,i,i,i,i,i,nt,nt
COC(=O)N/N=C/c1sc(N2CCCCC2)nc1-c1cccs1,i,i,i,i,i,i,nt,nt
COc1ccc(NC(=O)c2ccco2)cn1,i,i,i,i,i,i,nt,nt
O=C(Nc1ccc(Br)cc1)c1cccc(S(=O)(=O)Nc2ccccn2)c1,i,i,i,i,i,i,nt,nt
O=C1Nc2ccc(Br)cc2/C1=C/c1ccc(C(=O)O)cc1,nt,34,i,nt,i,nt,46,i
O=C(COc1ccccc1/C=C\c1[nH]c(=O)[nH]c(=O)c1[N+](=O)[O-])Nc1ccccc1,i,48,i,i,i,i,72,i
COc1ccc(Oc2cn[nH]c2-c2ccc(OCC(=O)NN)cc2O)cc1,i,i,i,i,i,i,nt,nt
CC(=O)Nc1ccc(NC(=O)CSc2nnc3ccc(-c4cccnc4)nn23)cc1,i,i,i,i,i,i,nt,nt
CCN(CC)c1ccc(/C=C/c2ccc3ccc(OC)cc3[n+]2CC)cc1,?,50.1,i,i,i,i,i,i
COc1ccc(S(=O)(=O)Nc2cccc(S(=O)(=O)NC3=NCCC3)c2)cc1[N+](=O)[O-],i,i,i,i,i,i,nt,nt
O=C(CSc1nc(-c2cccs2)cc(C(F)(F)F)n1)NCCCn1ccnc1,i,i,i,i,i,i,nt,nt
CCCCOc1ccc(-c2nc(/C=N/c3nccs3)c(O)o2)cc1,i,i,i,i,i,i,nt,nt
COC(=O)c1ccc(NC(=O)CSc2ccccc2)cc1,i,i,i,i,i,i,nt,nt
O=C(Nc1ccc(Cl)cc1)C1Cc2c(-c3ccccc3Oc3ccccc3)ccnc2O1 (stereo unspecified),nt,nt,nt,nt,nt,i,nt,nt
C#CCOCCOCCOCCNc1nc(N2CCN(C(=O)CCCCCCCCCCNC(=O)Cn3cc(CCCCCN)nn3)CC2)nc(N2CCN(C(=O)CCCCCCCCCCNC(=O)[C@@H](CCC(=O)O)n3cc(CCCCCN)nn3)CC2)n1,i,61,i,i,i,i,i,i
C=CCN(C(=O)Cn1c(C(=O)OC)cc2oc(C)cc21)c1ccccc1,i,i,i,i,i,i,nt,nt
CN(C(=O)CN1CCN(c2ccccc2F)CC1)C1CCCc2ccccc21 (stereo unspecified),i,i,i,i,i,i,nt,nt
SMILES,dFosB act,ZTA DNA inh,EBNA-1 inh,GRIN3A LBD mod,TPT1 inh,Rpn11 inh,Zta DNA confirm,EBNA1 counter
C#CCOCCOCCOCCNc1nc(N2CCN(C(=O)CCCCCCCCCCNC(=O)Cn3cc(C[C@@H](C)O)nn3)CC2)nc(N2CCN(C(=O)CCCCCCCCCCNC(=O)[C@H](CCCN=C(N)N)n3cc(C[C@@H](C)CC)nn3)CC2)n1,i,55.7,i,i,i,84.1,i,i
Cc1nnc(SCC(=O)Nc2ccc(N3CCN(S(C)(=O)=O)CC3)cc2)o1,i,i,i,i,i,i,nt,nt
CCc1nc(SCC(=O)Nc2nccs2)c2oc3ccccc3c2n1,i,41.9,i,i,i,i,38.2,i
C#CCOCCOCCOCCNc1nc(N2CCN(C(=O)CCCCCCCCCCNC(=O)[C@H](CO)n3cc(CCCSC)nn3)CC2)nc(N2CCN(C(=O)CCCCCCCCCCNC(=O)[C@H](CCCN=C(N)N)n3cc(C[C@@H](C)CC)nn3)CC2)n1,i,96,i,i,i,108,69,i
COC(=O)N/N=C/c1c(C)c(C(=O)c2ccc(F)cc2)n2ccccc12,i,i,i,i,i,nt,nt,nt
CN(Cc1ccno1)Cc1cn(Cc2ccccc2)nc1-c1ccc2c(c1)OCO2,i,i,i,i,i,i,nt,nt
O=C(O)c1ccccc1C=NNc1ccccn1,i,nt,nt,i,nt,i,nt,nt
CCOC(=O)c1c(NC(=O)Cn2nc(C(=O)O)c3ccccc3c2=O)sc(CC)c1C,i,35.6,i,i,i,i,i,i
CC(=O)c1cccc(NC(=O)NNC(=O)c2ccc3ccccc3c2)c1,i,76,i,i,i,i,i,i
O=C(O)c1ccc(CSc2nc3ccccc3c(=O)n2-c2ccccc2)cc1,i,i,i,i,i,i,nt,nt
CCCn1c(N)c(C(=O)CSc2nc(C)cs2)c(=O)[nH]c1=O,i,i,i,i,i,i,nt,nt
CC(C)c1ccc(NC(=O)COC(=O)[C@H](CCC(N)=O)NC(=O)c2ccc(F)cc2)cc1,i,i,i,i,i,i,nt,nt
O=C(COc1ccc(Cl)cc1)NNC(=O)c1ccc2c(=O)n3c(nc2c1)CCC3,i,i,i,i,i,i,nt,nt
O=c1c(Cl)c(Cl)cnn1Cc1ccccc1Cl,nt,34,i,i,i,nt,i,i
CCOc1ccc(N2C(=O)/C(=C/c3ccccc3)N=C2SC)cc1,i,42,i,i,i,i,i,i
CSc1nc(O)c(C(c2ccc(OC(C)C)cc2)c2c(O)nc(SC)[nH]c2=O)c(=O)[nH]1,i,i,i,i,i,i,nt,nt
Nc1cc2nsnc2cc1Br,i,68,i,i,i,i,i,i
CCOC(=O)c1cnc(SCc2nc(N)nc(Nc3ccccc3OC)n2)nc1N,nt,i,i,nt,i,nt,nt,nt
O=C(/C=C/c1cn(-c2ccccc2)nc1-c1ccccc1)Nc1ccc(C(=O)O)cc1,i,i,i,i,i,i,nt,nt
C#CCOCCOCCOCCNc1nc(N2CCN(C(=O)CCCCCCCCCCNC(=O)Cn3cc(CCCCCN)nn3)CC2)nc(N2CCN(C(=O)CCCCCCCCCCNC(=O)Cn3cc(CCCCCN)nn3)CC2)n1,i,49,i,i,i,i,38,i
CCCCn1c(N)c(N(CCOC)C(=O)CCCc2nc3ccccc3c(=O)[nH]2)c(=O)[nH]c1=O,i,136,i,i,i,i,i,i
CCCCc1ccc(NC(=O)OC)cc1,i,166,i,i,i,i,i,i
